# NS1 inh: qHTS Assay for Inhibitors of Influenza NS1 Protein Function. Potency, µM (series often up to 46.1 µM), inactives show top-dose activity, positive = more growth. 270,000 tested, 0.4% active; note: potency is the fitted concentration of half-maximal effect; actives are rising curves; nearly all actives have a fitted effect of over 50% in size
#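 Read-out: OD600 growth recovery of NS1-expressing budding yeast. Cells grown overnight at 30C in -URA glucose medium, washed, resuspended and diluted 1:100 in 2% galactose assay medium, pH 6.0. Same strain lacking NS1 served as positive control.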
# Pf growth 96h: Primary qHTS for delayed death inhibitors of the malarial parasite plastid, 96 hour incubation. P. falciparum luciferase reporter growth, 96 h. Potency, µM (doses to about 28.7 µM), for the others: at the top dose activity change, negative = inhibition, hits mostly inhibitors. 320,000 tested, 6.9% active; active = well fitted inhibition curve with a large enough effect; inconclusive = small, poorly fitted or top-dose-only effect, or another doubt; inactive = no such curve, though single readings can be large or run the other way; note: potency is the fitted concentration of half-maximal effect; % is set by controls: 0 for no effect and ±100 for the full control effect
#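 Erythrocytes infected with luciferase-expressing P. falciparum were dispensed at 2% hematocrit and 0.05% parasitemia (final), then incubated with compounds 96 hours at 37 C in 5% CO2. Luminescence after detection reagent addition reported growth.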
# CHX counter: Cycloheximide Counterscreen for Small Molecule Inhibitors of Shiga Toxin. cell reporter, cycloheximide protein synthesis inhibition counterscreen. max response, %. 300,000 tested, 12% active; in the data active = max response mostly above about 13%, no sharp cut-off; inactive = mostly below about 14%; note: read at 38.3 µM for the half of the compounds with a filed dose; 0% is about no effect
# SARS PLpro yeast: qHTS of Yeast-based Assay for SARS-CoV PLP | S. cerevisiae expressing SARS-CoV PLpro, growth rescue | 330,000 tested, 0.19% active | Potency, µM (highest dose often 32.9 µM), for the others: at the highest dose activity, positive = growth rescue, hits mostly activators; note: potency is the fitted concentration of half-maximal effect; 0% is about no effect; nearly all actives have a fitted effect of over 55% in size
# Pf growth 48h: Primary qHTS for delayed death inhibitors of the malarial parasite plastid, 48 hour incubation. P. falciparum luciferase growth in erythrocytes, 48 h. Potency, µM (titrated, usually from 28.7 µM), for the others: at the highest dose activity change, negative = inhibition, most hits filed as inhibitors. 310,000 tested, 5.9% active. AID 504832, 2011; active = well fitted inhibition curve with a large enough effect; inconclusive = small, poorly fitted or top-dose-only effect, or another doubt; inactive = no such curve, though single readings can be large or run the other way; note: potency is the fitted concentration of half-maximal effect; % is set by controls: 0 for no effect and ±100 for the full control effect
#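 A one-generation exposure of luciferase-tagged malaria parasites in RPMI 1640/Albumax erythrocyte culture, 37 C and 5% CO2. Inhibition is inferred from decreased luminescence after adding detection reagent.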
# Shiga inhibitor: A qHTS for Small Molecule Inhibitors of Shiga Toxin; 290,000 tested, 9.2% active; AID 2315, 2010; Vero cells, Shiga toxin protein synthesis inhibition reporter; inhibition, % at 38.7 µM; in the data active = inhibition mostly above about 28%, no sharp cut-off; inactive = mostly below about 43%; note: 0% is about no effect
# * hit, by the source's call; ? = inconclusive; / = no result shown; [ ] = dose if it differs, or a comment. Compounds with a hit are over-represented: about 21% of the library has one in this group of screens. Unless noted, calls come from the whole dose curve.
SMILES,NS1 inh,Pf growth 96h,CHX counter,SARS PLpro yeast,Pf growth 48h,Shiga inhibitor
COc1ccc(CCNC(=O)Cn2nnc(-c3cccs3)n2)cc1OC,-10%,0%,-3,2%,4%,-15
O=S(=O)(c1ccc(N2CCCC2)nc1)N1CCOCC1,-8%,/,-2,-1%,11%,20
Nc1ccccc1C(=O)OCCOc1ccccc1,-34%,/,34*,-7%,240%,87*
Cc1ccc(C)c(SCC(=O)OCC(=O)N2CC(C)OC(C)C2)c1 (stereo not given),/,26%,-3,0%,8%,-5
Cc1ccc(NC(=O)N2CCCCCC2)c(C)c1,15%,19%,50*,1%,67%,62*
O=c1[nH]c(=O)c2[nH]c(=O)[nH]c2[nH]1,/,-9%,/,/,-10%,/
N#Cc1nc(COc2cccc(Cl)c2)oc1NCc1ccncc1,-20%,?,18*,0%,?,54
COc1ccc(C(=O)NC(=O)Nc2ncccc2C)cc1,-17%,123%,40*,13%,/,88*
Cc1ccc(NC(=O)c2ccccc2NC(=O)CCC(=O)O)cc1,-2%,?,45*,16%,62%,19*
Cc1ccc(S(=O)(=O)N/N=C/c2ccccc2O)cc1,0%,-25%,-2,0%,13%,-5
NC(=O)c1ccc(Oc2ccc3c(c2)CCC3)c([N+](=O)[O-])c1,-19%,59%,-5,-29%,29%,-6
COc1ccc(S(=O)(=O)N2c3cc(C)ccc3OCC2C(C)(C)C)cc1 (stereo not given),-35%,?,-2,-30%,?,-17
O=Cc1sc([O-])nc1-[n+]1ccc2ccccc2c1,7%,4%,-1,-1%,15%,7
Cc1cc2c(cc1S(=O)(=O)CCC(=O)Nc1cccc(C(F)(F)F)c1)OCC(=O)N2,-5%,?,-2,-4%,-25%,-5
CCOc1ccc(-c2nc(-c3cccnc3)no2)cc1OCC,-8%,/,12*,-8%,?,41
COc1cccc(NS(=O)(=O)c2c(C)cc(C)cc2C)c1,-63%,?,2,-29%,13µM*,-7
CCOc1cc(OCC)cc(C(=O)Nc2cccc(C(C)=O)c2)c1,-3%,?,2,1%,53%,14
COc1ccc(CNC(=S)N/N=C/c2ccc(O)c(OC)c2)cc1,14%,-15%,-3,23%,3%,18
Cc1ccc(CCNC(=O)c2sc3nc4n(c(=O)c3c2C)CCC4)cc1,-11%,49%,5,-16%,4%,17
CC(=O)Nc1sc(C)c(C)c1C(=O)OCC(=O)NCc1ccc(F)cc1,/,26%,/,3%,?,/
Cc1csc(NC(=O)CS(=O)(=O)c2ccccc2)n1,/,?,28*,0%,20%[5.75 µM],48*
O=C(Cn1nnc(-c2ccc(N3CCOCC3)cc2)n1)OC1CCCCC1,-10%,7.4µM*,2,-4%,235%,15
CC1=C(C(=O)OC(C)C)C(c2coc3ccccc3c2=O)C2=C(CCCC2=O)N1 (stereo not given),4%,-8%,-3,0%,/,-7
O=C1CCN1C1(C(=O)NC2CCCCC2)CCCC1,9%,?,-4,-2%,-6%,5
Cc1ccc(-c2cc(C(=O)Nc3ccc4c(c3)OCCO4)c3ccccc3n2)cc1,24%,23%,55*,-12%,-91%,125*
CC(=O)Nc1cccc(C(=O)OC(C)C(=O)N2CCc3ccccc32)c1 (stereo not given),/,6%,/,-4%,-5%,/

# Compound activity as filed in PubChem BioAssay.
